ssDAF-12 act = S. stercoralis DAF-12 activation, primary screen; HEK293 ssDAF-12/GRIP1 lit1-tk-luc reporter, luminescence; % of 3 µM dafachronic acid response; activation, % at 6.8 µM; 1% of 370,000 active;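 active means activation above the mean over all tested compounds plus 3 SD, cut at about 0.9% in these data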
DAX1 inh-1 = inhibitors of human orphan nuclear receptor DAX1 (NR0B1); P51843; HEK293 Gal4-DAX1 luciferase reporter, luminescence; inhibition, % at 6.75 µM; 0.99% of 340,000 active; AID 504766;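 active means inhibition above the mean over all tested compounds plus 3 SD, cut at about 4.2% in these data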;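 further: inhibition shows as a rise in luminescence from relieved DAX1 repression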
Target sequence (P51843 207-470 limits assumed): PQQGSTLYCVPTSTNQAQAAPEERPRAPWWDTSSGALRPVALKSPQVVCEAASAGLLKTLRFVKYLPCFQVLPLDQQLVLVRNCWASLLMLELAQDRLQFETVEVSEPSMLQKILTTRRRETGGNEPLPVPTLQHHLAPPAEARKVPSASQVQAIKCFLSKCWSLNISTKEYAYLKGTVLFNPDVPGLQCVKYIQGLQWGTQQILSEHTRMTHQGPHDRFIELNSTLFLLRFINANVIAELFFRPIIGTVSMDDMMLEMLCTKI
DAX1 inh-2 = blocks DAX1 repression of SF-1 activated StAR promoter; AID 652010; inhibition, % at 6.8 µM; 1.1% of 370,000 active; HEK293T StAR-luciferase reporter, SF-1/DAX-1 repression relief;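 active means inhibition above the mean over all tested compounds plus 3 SD, cut at about 3.6% in these data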;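 further: higher inhibition means more luminescence from relief of DAX-1 repression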
hgDAF-12 ag = agonists of H. glycines DAF-12 nuclear receptor; activation, % at 6.8 µM; 1.8% of 370,000 active; HEK293 GAL4-hgDAF12 UAS-luciferase reporter, agonist luminescence; normalized to butyrate control;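 active means activation above a cutoff set at the mean of all screened compounds plus 3 SD, cut at about 10% in these data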
hcDAF-12 act = H. contortus DAF-12 activation, primary screen; HEK293 hcDAF-12 lit1-tk-luc reporter, luminescence; 0% DMSO, 100% Δ7-dafachronic acid; activation, % at 6.8 µM; 1.4% of 370,000 active;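 active means activation above the mean of all tested compounds plus 3 SD, cut at about 5.5% in these data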
LXR ag = activates human LXR-beta, counter-screen for hcDAF-12 agonists. HEK293 Gal4-LXR tk-luc reporter, luminescence, 24 h; normalized: DMSO 0%, positive control 100%. activation, % at 6.8 µM. 3,400 tested, under 10 active. shares compounds with hcDAF-12 act;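 active means mean percent activation of the reporter above a cutoff set as the average over tested compounds plus their standard deviation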
hcDAF12 conf = confirmation of H. contortus DAF-12 agonists. shares compounds with hcDAF-12 act. AID 743032. 61% of 3,400 active. HEK293 hcDAF-12 lit1-tk-luc reporter, luminescence; % of Δ7-dafachronic acid response. activation, % at 6.8 µM;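 active means mean activation across triplicate tests above the threshold derived from the earlier primary screen, cut at about 5.5% in these data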
Each line names hits and unclear results; the compound was inactive in the other large screens (follow-up assays come after a bar, where shown); ! = a repeat was not active. Rows were chosen to be rich in hits. Some 4.1% of all compounds tested hit in one or more screens of this group.

COc1ccccc1C(=O)NNC(=O)c1ccc(F)cc1	hcDAF-12 act 9.3 | LXR ag inactive | hcDAF12 conf 6.8
Clc1ccc(-c2cn3nc4c(nc3n2)CCCC4)cc1	DAX1 inh-2 4.2, hgDAF-12 ag 12, hcDAF-12 act 8.1 | LXR ag inactive | hcDAF12 conf 7.5
COc1ccccc1C(=O)NNC(=S)Nc1ccccc1	hcDAF-12 act 10.7 | LXR ag inactive | hcDAF12 conf 9.0
O=C(Nc1ccc(NC(=O)C2CC2)nc1)c1ccco1	none
Cc1ccc(CNc2ccc3c(c2)ncn3C(C)C)cc1	DAX1 inh-1 6.2
CCOC(=O)Cc1csc(N/C(=N/S(=O)(=O)c2cc(Br)ccc2OCC)c2ccccc2)n1	none
Cc1ccc(C(=O)Nc2ncc(Cc3ccccc3)s2)o1	DAX1 inh-2 3.8, hcDAF-12 act 12 | LXR ag inactive | hcDAF12 conf 8.4
COc1ccc(CN(CCN2CCOCC2)C(=O)c2cccc(F)c2F)cc1OC	none (no result: DAX1 inh-1)
COc1ccccc1NC(=O)NCC1CC1(Cl)Cl (stereo unspecified)	none
O=C(Cc1ccc(Cl)c(Cl)c1)Nc1cccc(S(=O)(=O)N2CCOCC2)c1	none
COc1ccc(-c2noc(-c3ccccc3C(=O)N3CCOCC3)n2)cc1	none
CCOC(=O)c1nc2ccccc2nc1C	hcDAF-12 act 6.9 | LXR ag inactive | hcDAF12 conf inactive
CC(C)=NNc1nc(-c2ccccc2)cs1	hcDAF-12 act 7.2 | LXR ag inactive | hcDAF12 conf inactive
O=C(N/N=C/c1c[nH]c2ccccc12)c1ccn[nH]1	hgDAF-12 ag 11.8, hcDAF-12 act 9.9 | LXR ag inactive | hcDAF12 conf inactive
CCCCOCCCNC(=O)C[C@H]1C[C@@]2(C(=O)OC)C(=C[C@H](C(C)(C)C)O[C@@H]2C)N(CCC2=CCCCC2)C1=O	none (no result: DAX1 inh-1)
O=Cc1ccc(-n2cc(C=O)c3ccccc32)cc1	none
COc1ccccc1OCCNC(=O)c1cc(F)c(F)cc1Cl	hcDAF-12 act 7.8 | LXR ag inactive | hcDAF12 conf inactive
Cc1ccc(NC(=O)[C@H]2CC(=O)O[C@@H]2c2ccccc2)c(C)c1	none (no result: DAX1 inh-1)
CC(=O)N1CCN(C(=O)COC(=O)/C=C/c2ccc(C(F)(F)F)cc2)CC1	none
N[C@@H](Cc1ccc(O)cc1)c1nnc([C@H](CC(=O)O)NC(=O)C2CCNCC2)o1	none
Cc1cc(=O)oc(C)c1C(=O)Nc1cccnc1Cl	none
Cc1c(NC(=O)CSc2ncnc3c2cnn3-c2ccccc2)c(=O)n(-c2ccccc2)n1C	none
COc1ccc(-c2cc(-c3ccccc3O)[nH]n2)cc1	ssDAF-12 act 4.4, DAX1 inh-2 3.7, hgDAF-12 ag 21.8, hcDAF-12 act 19.5 | LXR ag inactive | hcDAF12 conf 23.1
Cc1ccc(NCc2nc3ccccc3n2C)c(C)c1	DAX1 inh-2 3.7, hgDAF-12 ag 12, hcDAF-12 act 12 | LXR ag inactive | hcDAF12 conf 11
O=c1[nH]c2ccccc2nc1-c1ccc(Cl)cc1	none
COC(=O)C1=C(C)N(C)C(=NCc2ccccc2C(F)(F)F)NC1CCc1ccccc1 (stereo unspecified)	none (no result: DAX1 inh-1)
O=C(N[C@H](Cc1ccccc1)C(=O)NCc1ccc2c(c1)OCO2)[C@H]1O[C@@H](n2ccc(=O)[nH]c2=O)[C@H](O)[C@@H]1O	none (no result: DAX1 inh-1)
O=C1NC[C@@H](CCCCN2C[C@H](Cc3ccccc3)N(CCc3ccccc3)C(=O)C2=O)N(Cc2ccccc2)C1=O	none (no result: DAX1 inh-1)
CCOc1ccc(NC(=S)NNc2ccnc3cc(Cl)ccc23)cc1	hcDAF-12 act 7.9 | LXR ag inactive | hcDAF12 conf inactive
Cc1ccnc(NC(=S)NC(=O)c2cccs2)c1	ssDAF-12 act 2.1, DAX1 inh-2 4.3, hgDAF-12 ag 19, hcDAF-12 act 14 | LXR ag inactive | hcDAF12 conf 11
CCC[C@H]1[C@@H](NC(=O)c2ccc(C)cc2)CC[C@@]23CCCN2C(=O)CCC[C@@H]13	none (no result: DAX1 inh-1, DAX1 inh-2)
CN1CCCC(OC(=O)c2ccc(Cl)cc2)C1 (stereo unspecified)	none
O=C(CCN1C(=O)c2ccccc2C1=O)c1ccccc1	none
N/C(=N\OC(=O)c1ccncc1)c1cccc([N+](=O)[O-])c1	none
CC(=O)Nc1sc2c(c1-c1nc3ccccc3s1)CN(C(C)C)CC2	ssDAF-12 act 2.5, hgDAF-12 ag 11, hcDAF-12 act 14 | LXR ag inactive | hcDAF12 conf 17
CNCc1ccccc1OCC(=O)Nc1ccccc1	hcDAF-12 act 7.0 | LXR ag inactive | hcDAF12 conf inactive
COc1ccccc1N1C(=O)C(Cl)=C(Nc2ccccc2O)C1=O	ssDAF-12 act 1.5, hcDAF-12 act 7.1 | LXR ag inactive | hcDAF12 conf inactive
Oc1oc(-c2ccccc2)nc1C=Nc1cccc2ccccc12	hcDAF-12 act 12 | LXR ag inactive | hcDAF12 conf inactive
O=C(Nc1ccccc1)N1CCc2ccccc2C1	hgDAF-12 ag 11, hcDAF-12 act 6.8 | LXR ag inactive | hcDAF12 conf 7.9
CCOC(=O)c1c2c(n(-c3ccc(OC)cc3)c1C)C(=O)C(=O)c1ccccc1-2	none (no result: ssDAF-12 act, DAX1 inh-2, hgDAF-12 ag, hcDAF-12 act)
CCN(CC)CCCn1c2c(c(SCC(=O)Nc3nc(C)cs3)nc1=O)CCC2	none
O=C(Nc1nc2ccccc2n1CCN1CCOCC1)c1ccc(Cl)cc1	none
C/C(=C\C(=S)Nc1ccccc1)Nc1ccccc1	hcDAF-12 act 9.6 | LXR ag inactive | hcDAF12 conf 6.1
c1ccc2nc(-c3nc4ccccc4[nH]3)ccc2c1	ssDAF-12 act 1.1, hgDAF-12 ag 13, hcDAF-12 act 21 | LXR ag inactive | hcDAF12 conf 21
CCOC(=O)N1CCN(C(=O)C2CCN(C(=O)c3ccc([N+](=O)[O-])cc3)CC2)CC1	none
COc1ccc(-c2nnc(-c3ccc(C)cc3)o2)cc1	none
CCOc1ccc(N(CC)C(=O)CCS(=O)(=O)c2cccc3nonc23)cc1	none
c1ccc2[nH]c(-c3ccnc4ccccc34)nc2c1	hcDAF-12 act 6.7! | LXR ag inactive | hcDAF12 conf 7.9

Bioassay records: PubChem, The Scripps Research Institute Molecular Screening Center
